Records with an inconclusive call do not appear. Calls of active or inactive are those of the source. The call rests on the fitted dose curve; in most records, active means well fitted inhibition curve with a large enough effect; inconclusive means small, poorly fitted or top-dose-only effect; inactive means flat fitted curve, though single readings scatter.
Experiments:
[1] = qHTS profiling for inhibitors of Plasmodium falciparum proliferation (AID 504749);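 further: 0% = DMSO vehicle and full inhibition = artemisinin control; nearly all actives have a fitted effect of over 60% in size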; details: P. falciparum in erythrocytes, SYBR Green DNA, 72 h, at 28.7 µM (top of the series)
Outline: (§1)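 P. falciparum-infected erythrocytes (0.3% parasitemia, 2.5% hematocrit final) were exposed to compounds for 72 h at 37 C in 5% CO2, then lysed with SYBR Green buffer overnight at room temperature; parasite DNA fluorescence was normalized to artemisinin and DMSO controls.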

[2] = system: 3D7; test: as above; details: P. falciparum in erythrocytes, SYBR Green DNA, 72 h; series mostly up to 28.7 µM
Outline: as §1

[3] = system: AA1029; test: as above; details: P. falciparum in erythrocytes, SYBR Green DNA, 72 h; series mostly up to 28.7 µM
Outline: as §1

[4] = system: AS120; test: as above; details: P. falciparum in erythrocytes, SYBR Green DNA, 72 h; series mostly up to 28.7 µM
Outline: as §1

[5] = system: ATS189; test: as above; details: P. falciparum in erythrocytes, SYBR Green DNA, 72 h; series mostly up to 28.7 µM
Outline: as §1

[6] = system: ATS95; test: as above; details: P. falciparum in erythrocytes, SYBR Green DNA, 72 h; series mostly up to 28.7 µM
Outline: as §1

[7] = system: C2A; test: as above; details: P. falciparum in erythrocytes, SYBR Green DNA, 72 h; series mostly up to 28.7 µM
Outline: as §1

[8] = system: CP185; test: as above; details: P. falciparum in erythrocytes, SYBR Green DNA, 72 h; series mostly up to 28.7 µM
Outline: as §1

[9] = system: CP191; test: as above; details: P. falciparum in erythrocytes, SYBR Green DNA, 72 h; series mostly up to 28.7 µM
Outline: as §1

[10] = system: CP192; test: as above; details: P. falciparum in erythrocytes, SYBR Green DNA, 72 h; series mostly up to 28.7 µM
Outline: as §1

[11] = system: CP194; test: as above; details: P. falciparum in erythrocytes, SYBR Green DNA, 72 h; series mostly up to 28.7 µM
Outline: as §1

[12] = system: CP201; test: as above; details: P. falciparum in erythrocytes, SYBR Green DNA, 72 h; series mostly up to 28.7 µM
Outline: as §1

[13] = system: CP203; test: as above; details: P. falciparum in erythrocytes, SYBR Green DNA, 72 h; series mostly up to 28.7 µM
Outline: as §1

[14] = system: CP211; test: as above; details: P. falciparum in erythrocytes, SYBR Green DNA, 72 h; series mostly up to 28.7 µM
Outline: as §1

[15] = system: 7G8; test: as above; details: P. falciparum in erythrocytes, SYBR Green DNA, 72 h; series mostly up to 28.7 µM
Outline: as §1

c1cc2c(c(NC3=NCCN3)c1)CCCC2
inactive: activity, negative = inhibition ([1]; parasite line A) -15.6% | activity, negative = inhibition ([1]; parasite line B) -7.85% | Potency [2] | Potency [3] | Potency [4] | Potency [5] | Potency [6] | Potency [7] | Potency [8] | Potency [9]

O=C1C2CC=CCC2C(=O)N1SC(Cl)(Cl)Cl (stereo not given)
inactive: activity, negative = inhibition ([1]; parasite line A) -6.95% | activity, negative = inhibition ([1]; parasite line B) 5.29% | Potency [2] | Potency [3] | Potency [4] | Potency [5] | Potency [6] | Potency [7] | Potency [8] | Potency [9] | Potency [10] | Potency [11] | Potency [12] | Potency [13] | Potency [14]

OC(c1ccccc1)(c1ccccc1)C1CN2CCC1CC2 (stereo not given)
inactive: activity, negative = inhibition ([1]; parasite line A) 2.79% | activity, negative = inhibition ([1]; parasite line B) -0.359% | Potency [2] | Potency [4] | Potency [5] | Potency [6] | Potency [7] | Potency [8] | Potency [10] | Potency [11] | Potency [12] | Potency [13] | Potency [14]

CNC1(c2ccccc2Cl)CCCCC1=O (stereo not given)
inactive: activity, negative = inhibition ([1]; parasite line A) 12.4% | Potency [2] | Potency [15] | Potency [3] | Potency [4] | Potency [5] | Potency [7] | Potency [8] | Potency [10] | Potency [12] | Potency [13] | Potency [14]

CCNC(C)Cc1cccc(C(F)(F)F)c1 (stereo not given)
inactive: activity, negative = inhibition ([1]; parasite line A) 6.39% | Potency [2] | Potency [15] | Potency [3] | Potency [4] | Potency [5] | Potency [6] | Potency [7] | Potency [8] | Potency [9] | Potency [10] | Potency [11] | Potency [12] | Potency [13] | Potency [14]

— PubChem BioAssay (NCATS)
